Results taken from ChEMBL document CHEMBL2218924, “A broad activity screen in support of a chemogenomic map for kinase signalling research and drug discovery” (Biochem J, 2013).

Experiments:
[1] = target: T1, Serine/threonine-protein kinase TBK1 (Homo sapiens) (UniProt Q9UHD2); conditions: at 10 µM
T1 sequence (whole entry): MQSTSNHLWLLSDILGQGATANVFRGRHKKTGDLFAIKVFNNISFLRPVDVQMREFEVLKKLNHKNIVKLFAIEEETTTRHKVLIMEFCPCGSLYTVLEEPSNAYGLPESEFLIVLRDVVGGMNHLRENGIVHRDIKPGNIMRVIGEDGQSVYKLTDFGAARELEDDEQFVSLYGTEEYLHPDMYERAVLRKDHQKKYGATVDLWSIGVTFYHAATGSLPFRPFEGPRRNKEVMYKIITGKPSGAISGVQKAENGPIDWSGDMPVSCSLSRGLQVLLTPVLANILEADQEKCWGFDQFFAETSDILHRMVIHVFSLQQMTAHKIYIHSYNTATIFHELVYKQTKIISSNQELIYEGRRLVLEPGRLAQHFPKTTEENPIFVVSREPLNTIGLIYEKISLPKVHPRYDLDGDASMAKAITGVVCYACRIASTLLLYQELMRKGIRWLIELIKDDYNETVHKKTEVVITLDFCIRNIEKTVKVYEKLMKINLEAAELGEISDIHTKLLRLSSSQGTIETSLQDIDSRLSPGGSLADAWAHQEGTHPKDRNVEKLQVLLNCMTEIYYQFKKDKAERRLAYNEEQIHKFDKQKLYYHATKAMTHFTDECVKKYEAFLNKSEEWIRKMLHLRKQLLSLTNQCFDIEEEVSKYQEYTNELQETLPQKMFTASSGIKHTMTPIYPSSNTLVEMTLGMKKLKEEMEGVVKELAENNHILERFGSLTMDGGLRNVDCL

[2] = target: T2, TGF-beta receptor type-1 (Homo sapiens) (UniProt P36897); conditions: at 1 µM
T2 sequence (whole entry): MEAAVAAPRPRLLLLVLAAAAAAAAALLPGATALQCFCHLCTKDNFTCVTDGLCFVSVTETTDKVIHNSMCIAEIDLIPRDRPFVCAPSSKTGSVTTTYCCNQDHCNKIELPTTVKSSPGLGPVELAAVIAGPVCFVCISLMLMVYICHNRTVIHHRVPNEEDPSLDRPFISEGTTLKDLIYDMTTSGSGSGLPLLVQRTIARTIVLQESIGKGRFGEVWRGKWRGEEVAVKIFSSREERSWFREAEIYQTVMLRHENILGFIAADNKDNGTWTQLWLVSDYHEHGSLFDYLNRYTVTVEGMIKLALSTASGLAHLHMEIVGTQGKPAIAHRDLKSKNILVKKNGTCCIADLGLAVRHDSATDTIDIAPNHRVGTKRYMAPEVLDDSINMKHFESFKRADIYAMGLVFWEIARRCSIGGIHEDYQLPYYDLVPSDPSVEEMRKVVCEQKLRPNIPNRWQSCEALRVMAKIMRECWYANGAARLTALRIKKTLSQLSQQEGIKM

[3] = target: T2, TGF-beta receptor type-1 (Homo sapiens); conditions: at 10 µM
[4] = target: Insulin-like growth factor 1 receptor (Homo sapiens) (UniProt P08069); conditions: at 1 µM
Insulin-like growth factor 1 receptor (Homo sapiens), sequence (P08069 31-736 limits assumed): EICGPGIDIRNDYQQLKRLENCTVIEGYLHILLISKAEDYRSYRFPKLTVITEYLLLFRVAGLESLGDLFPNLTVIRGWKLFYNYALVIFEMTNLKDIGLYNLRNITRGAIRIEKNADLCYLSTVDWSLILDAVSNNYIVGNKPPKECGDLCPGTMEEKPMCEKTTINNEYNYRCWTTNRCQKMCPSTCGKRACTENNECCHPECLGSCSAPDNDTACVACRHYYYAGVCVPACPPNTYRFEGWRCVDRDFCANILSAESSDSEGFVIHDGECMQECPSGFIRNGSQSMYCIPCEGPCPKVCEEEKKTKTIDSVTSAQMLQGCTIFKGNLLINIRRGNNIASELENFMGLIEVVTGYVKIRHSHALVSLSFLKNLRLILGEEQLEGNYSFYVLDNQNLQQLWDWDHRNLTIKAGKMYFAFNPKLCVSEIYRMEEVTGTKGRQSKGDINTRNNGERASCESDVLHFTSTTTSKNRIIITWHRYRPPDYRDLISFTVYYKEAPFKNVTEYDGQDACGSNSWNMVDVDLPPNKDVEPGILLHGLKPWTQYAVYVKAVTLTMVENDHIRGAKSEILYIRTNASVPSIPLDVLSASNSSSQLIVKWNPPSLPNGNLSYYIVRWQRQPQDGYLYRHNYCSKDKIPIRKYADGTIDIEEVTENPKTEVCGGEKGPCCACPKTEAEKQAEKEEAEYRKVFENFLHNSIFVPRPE
Insulin-like growth factor 1 receptor (Homo sapiens), sequence (P08069 741-1367 limits assumed): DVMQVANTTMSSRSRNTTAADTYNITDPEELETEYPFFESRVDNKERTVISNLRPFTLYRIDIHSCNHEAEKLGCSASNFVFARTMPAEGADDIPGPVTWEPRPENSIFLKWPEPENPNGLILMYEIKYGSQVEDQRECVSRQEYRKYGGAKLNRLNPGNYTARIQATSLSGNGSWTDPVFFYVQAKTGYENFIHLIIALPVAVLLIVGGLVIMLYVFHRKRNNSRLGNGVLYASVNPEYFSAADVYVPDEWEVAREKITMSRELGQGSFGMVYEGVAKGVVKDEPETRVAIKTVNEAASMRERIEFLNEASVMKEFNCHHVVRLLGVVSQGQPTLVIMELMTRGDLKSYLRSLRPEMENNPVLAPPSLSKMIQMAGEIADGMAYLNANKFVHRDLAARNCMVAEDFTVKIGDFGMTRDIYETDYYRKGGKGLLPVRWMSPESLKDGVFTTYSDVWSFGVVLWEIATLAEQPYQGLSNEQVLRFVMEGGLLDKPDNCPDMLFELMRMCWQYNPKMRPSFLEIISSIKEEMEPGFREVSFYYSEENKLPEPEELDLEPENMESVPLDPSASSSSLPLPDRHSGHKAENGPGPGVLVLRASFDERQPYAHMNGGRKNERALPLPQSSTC

[5] = target: Insulin-like growth factor 1 receptor (Homo sapiens) (UniProt P08069); conditions: at 10 µM
[6] = target: T3, Inhibitor of nuclear factor kappa-B kinase subunit alpha (Homo sapiens) (UniProt O15111); conditions: at 1 µM
T3 sequence (whole entry): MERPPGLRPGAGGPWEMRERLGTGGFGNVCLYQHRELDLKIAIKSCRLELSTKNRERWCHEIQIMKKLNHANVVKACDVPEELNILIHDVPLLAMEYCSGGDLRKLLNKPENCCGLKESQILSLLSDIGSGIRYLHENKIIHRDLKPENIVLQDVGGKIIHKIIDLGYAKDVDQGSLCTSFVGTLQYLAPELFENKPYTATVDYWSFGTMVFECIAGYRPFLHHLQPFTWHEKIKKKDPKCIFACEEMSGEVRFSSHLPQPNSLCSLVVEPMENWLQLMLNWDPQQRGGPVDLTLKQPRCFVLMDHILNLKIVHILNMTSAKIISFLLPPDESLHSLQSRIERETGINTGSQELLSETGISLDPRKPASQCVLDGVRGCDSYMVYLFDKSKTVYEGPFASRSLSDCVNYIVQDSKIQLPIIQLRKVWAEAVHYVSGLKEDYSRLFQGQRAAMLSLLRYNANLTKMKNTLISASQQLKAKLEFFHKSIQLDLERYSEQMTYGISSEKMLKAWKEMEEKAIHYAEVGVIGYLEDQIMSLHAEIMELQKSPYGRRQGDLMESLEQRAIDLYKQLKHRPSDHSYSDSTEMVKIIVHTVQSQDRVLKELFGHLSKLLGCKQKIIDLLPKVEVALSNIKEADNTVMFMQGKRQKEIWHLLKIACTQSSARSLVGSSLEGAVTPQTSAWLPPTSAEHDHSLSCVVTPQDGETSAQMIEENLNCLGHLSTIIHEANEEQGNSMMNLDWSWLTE

[7] = target: T3, Inhibitor of nuclear factor kappa-B kinase subunit alpha (Homo sapiens); conditions: at 10 µM
[8] = target: T4, Inhibitor of nuclear factor kappa-B kinase subunit beta (Homo sapiens) (UniProt O14920); conditions: at 1 µM
T4 sequence (whole entry): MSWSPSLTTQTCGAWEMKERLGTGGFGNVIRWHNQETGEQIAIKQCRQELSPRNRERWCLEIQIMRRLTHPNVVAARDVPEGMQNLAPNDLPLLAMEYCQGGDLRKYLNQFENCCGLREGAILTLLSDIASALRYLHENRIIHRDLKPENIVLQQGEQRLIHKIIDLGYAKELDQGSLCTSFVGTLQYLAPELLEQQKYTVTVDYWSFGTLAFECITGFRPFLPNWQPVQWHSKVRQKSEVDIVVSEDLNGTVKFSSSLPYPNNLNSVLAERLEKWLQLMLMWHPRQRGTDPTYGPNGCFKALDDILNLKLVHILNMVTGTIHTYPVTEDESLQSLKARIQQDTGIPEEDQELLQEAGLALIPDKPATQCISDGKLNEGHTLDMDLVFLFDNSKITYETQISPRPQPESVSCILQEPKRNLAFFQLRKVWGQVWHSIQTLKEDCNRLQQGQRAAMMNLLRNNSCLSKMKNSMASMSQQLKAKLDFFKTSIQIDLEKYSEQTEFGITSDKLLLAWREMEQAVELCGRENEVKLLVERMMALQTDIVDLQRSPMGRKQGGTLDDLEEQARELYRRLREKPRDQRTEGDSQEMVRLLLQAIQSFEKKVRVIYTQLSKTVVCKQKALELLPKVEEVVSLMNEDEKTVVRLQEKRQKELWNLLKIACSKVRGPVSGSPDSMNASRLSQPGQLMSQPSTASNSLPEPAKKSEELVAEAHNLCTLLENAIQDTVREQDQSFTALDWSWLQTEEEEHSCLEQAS

[9] = target: T4, Inhibitor of nuclear factor kappa-B kinase subunit beta (Homo sapiens); conditions: at 10 µM
[10] = target: Insulin receptor (Homo sapiens) (UniProt P06213); conditions: at 1 µM
Insulin receptor (Homo sapiens), sequence (P06213 28-758 limits assumed): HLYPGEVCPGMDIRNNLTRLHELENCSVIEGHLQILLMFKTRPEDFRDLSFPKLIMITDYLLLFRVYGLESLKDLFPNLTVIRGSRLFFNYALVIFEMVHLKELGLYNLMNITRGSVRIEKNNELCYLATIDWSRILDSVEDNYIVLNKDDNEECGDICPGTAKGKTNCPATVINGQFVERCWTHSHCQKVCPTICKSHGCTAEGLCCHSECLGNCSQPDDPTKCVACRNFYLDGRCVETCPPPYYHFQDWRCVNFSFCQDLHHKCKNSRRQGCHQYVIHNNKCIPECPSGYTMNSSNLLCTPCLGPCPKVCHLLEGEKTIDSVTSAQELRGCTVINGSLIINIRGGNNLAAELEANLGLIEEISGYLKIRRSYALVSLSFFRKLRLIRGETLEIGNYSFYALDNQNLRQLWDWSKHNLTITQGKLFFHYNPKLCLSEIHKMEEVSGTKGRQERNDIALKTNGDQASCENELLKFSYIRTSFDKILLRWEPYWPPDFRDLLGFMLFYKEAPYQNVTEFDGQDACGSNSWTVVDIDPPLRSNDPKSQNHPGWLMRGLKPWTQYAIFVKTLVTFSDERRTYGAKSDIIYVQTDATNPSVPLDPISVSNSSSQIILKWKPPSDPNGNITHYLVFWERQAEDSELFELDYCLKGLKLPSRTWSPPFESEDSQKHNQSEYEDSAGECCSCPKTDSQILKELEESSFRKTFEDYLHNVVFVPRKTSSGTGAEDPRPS
Insulin receptor (Homo sapiens), sequence (P06213 763-1382 limits assumed): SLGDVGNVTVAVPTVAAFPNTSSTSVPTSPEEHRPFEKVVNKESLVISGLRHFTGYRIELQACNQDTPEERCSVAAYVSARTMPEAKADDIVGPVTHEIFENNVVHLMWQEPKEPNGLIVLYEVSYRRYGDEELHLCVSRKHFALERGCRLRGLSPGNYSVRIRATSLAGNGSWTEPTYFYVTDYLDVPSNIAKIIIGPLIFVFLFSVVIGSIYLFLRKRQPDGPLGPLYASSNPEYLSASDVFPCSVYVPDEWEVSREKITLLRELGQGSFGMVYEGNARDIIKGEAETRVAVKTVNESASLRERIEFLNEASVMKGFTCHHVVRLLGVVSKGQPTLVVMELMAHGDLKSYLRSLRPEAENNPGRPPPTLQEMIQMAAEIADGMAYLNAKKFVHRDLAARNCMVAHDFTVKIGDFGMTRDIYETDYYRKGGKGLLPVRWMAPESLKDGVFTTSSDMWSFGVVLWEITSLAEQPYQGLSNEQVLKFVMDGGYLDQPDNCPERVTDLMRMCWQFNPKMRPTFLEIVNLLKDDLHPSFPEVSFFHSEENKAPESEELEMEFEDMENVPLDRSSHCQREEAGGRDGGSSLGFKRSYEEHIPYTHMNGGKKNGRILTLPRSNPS

[11] = target: Insulin receptor (Homo sapiens) (UniProt P06213); conditions: at 10 µM
[12] = target: Insulin receptor (Homo sapiens) (UniProt P06213); conditions: at 1 µM; remark: listed apart in the source
[13] = target: Insulin receptor (Homo sapiens) (UniProt P06213); conditions: at 10 µM; remark: listed apart in the source
[14] = target: Interleukin-1 receptor-associated kinase 1 (Homo sapiens) (UniProt P51617); conditions: at 1 µM
Interleukin-1 receptor-associated kinase 1 (Homo sapiens), sequence (P51617 whole entry, looked up): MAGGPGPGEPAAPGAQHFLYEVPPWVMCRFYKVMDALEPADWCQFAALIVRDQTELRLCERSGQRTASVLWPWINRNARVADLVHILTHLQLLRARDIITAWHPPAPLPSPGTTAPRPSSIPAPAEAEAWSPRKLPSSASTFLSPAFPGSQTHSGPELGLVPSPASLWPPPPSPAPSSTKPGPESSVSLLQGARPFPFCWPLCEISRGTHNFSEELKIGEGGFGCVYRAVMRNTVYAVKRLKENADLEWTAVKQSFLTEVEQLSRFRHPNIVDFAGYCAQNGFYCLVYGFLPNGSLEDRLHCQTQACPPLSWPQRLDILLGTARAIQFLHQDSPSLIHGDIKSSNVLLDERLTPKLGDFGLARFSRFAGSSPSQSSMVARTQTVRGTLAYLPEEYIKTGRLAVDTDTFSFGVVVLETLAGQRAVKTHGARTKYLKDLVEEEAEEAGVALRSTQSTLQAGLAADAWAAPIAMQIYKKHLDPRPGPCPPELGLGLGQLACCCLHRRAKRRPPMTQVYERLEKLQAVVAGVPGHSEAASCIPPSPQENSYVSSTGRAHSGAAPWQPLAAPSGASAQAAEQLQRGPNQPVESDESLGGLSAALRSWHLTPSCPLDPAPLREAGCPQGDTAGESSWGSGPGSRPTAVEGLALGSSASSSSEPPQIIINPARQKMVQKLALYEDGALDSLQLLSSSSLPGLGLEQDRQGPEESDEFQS

[15] = target: Interleukin-1 receptor-associated kinase 1 (Homo sapiens) (UniProt P51617); conditions: at 10 µM
[16] = target: T5, Interleukin-1 receptor-associated kinase 4 (Homo sapiens) (UniProt Q9NWZ3); conditions: at 1 µM
T5 sequence (whole entry): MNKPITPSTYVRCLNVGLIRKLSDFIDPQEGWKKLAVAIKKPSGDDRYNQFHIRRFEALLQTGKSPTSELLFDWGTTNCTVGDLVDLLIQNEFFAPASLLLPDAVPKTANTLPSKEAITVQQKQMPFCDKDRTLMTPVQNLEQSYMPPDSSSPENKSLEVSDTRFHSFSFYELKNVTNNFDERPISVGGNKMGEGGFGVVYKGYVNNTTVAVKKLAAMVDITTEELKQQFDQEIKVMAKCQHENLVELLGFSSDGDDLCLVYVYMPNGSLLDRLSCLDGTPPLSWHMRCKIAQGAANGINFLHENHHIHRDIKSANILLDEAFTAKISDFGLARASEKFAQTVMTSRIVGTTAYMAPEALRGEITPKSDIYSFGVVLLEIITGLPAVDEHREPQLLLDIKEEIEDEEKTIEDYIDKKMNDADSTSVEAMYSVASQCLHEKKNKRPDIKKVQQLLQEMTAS

[17] = target: T5, Interleukin-1 receptor-associated kinase 4 (Homo sapiens); conditions: at 10 µM
[18] = target: Insulin receptor-related protein (Homo sapiens) (UniProt P14616); conditions: at 1 µM
Insulin receptor-related protein (Homo sapiens), sequence (P14616 27-742 limits assumed): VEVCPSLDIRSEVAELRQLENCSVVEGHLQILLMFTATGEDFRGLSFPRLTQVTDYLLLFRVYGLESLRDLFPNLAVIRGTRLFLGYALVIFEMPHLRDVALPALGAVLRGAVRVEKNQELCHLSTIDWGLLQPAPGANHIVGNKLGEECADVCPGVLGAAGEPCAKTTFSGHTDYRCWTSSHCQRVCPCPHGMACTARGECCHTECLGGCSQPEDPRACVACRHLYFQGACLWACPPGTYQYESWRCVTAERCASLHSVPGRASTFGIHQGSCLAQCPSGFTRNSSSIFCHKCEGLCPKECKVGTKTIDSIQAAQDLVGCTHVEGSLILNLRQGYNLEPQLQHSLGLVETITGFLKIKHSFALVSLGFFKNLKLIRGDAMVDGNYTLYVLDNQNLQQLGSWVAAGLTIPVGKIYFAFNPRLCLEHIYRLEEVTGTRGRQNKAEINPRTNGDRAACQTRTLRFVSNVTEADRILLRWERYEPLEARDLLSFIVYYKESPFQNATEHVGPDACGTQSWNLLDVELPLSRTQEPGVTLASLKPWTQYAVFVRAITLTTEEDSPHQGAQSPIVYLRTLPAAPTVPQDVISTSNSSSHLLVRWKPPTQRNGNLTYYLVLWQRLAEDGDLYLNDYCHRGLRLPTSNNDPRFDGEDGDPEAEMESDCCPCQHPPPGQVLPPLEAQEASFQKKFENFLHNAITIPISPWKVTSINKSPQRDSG
Insulin receptor-related protein (Homo sapiens), sequence (P14616 747-1297 limits assumed): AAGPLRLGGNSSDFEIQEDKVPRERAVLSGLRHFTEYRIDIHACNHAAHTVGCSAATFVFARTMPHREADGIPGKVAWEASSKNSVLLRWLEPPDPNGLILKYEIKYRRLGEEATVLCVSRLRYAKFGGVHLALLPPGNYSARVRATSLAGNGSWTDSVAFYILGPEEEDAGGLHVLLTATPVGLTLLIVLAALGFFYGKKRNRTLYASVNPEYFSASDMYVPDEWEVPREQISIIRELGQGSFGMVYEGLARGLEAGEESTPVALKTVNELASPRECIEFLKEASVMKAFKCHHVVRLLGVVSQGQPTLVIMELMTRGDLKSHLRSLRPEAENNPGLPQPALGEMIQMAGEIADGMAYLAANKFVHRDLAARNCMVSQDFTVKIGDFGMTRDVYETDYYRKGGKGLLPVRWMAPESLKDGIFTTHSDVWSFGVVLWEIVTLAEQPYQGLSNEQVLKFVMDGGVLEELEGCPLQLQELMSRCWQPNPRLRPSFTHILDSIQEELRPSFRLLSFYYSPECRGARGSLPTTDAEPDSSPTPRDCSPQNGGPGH

[19] = target: Insulin receptor-related protein (Homo sapiens) (UniProt P14616); conditions: at 10 µM
[20] = target: T6, Tyrosine-protein kinase ITK/TSK (Homo sapiens) (UniProt Q08881); conditions: at 1 µM
T6 sequence (whole entry): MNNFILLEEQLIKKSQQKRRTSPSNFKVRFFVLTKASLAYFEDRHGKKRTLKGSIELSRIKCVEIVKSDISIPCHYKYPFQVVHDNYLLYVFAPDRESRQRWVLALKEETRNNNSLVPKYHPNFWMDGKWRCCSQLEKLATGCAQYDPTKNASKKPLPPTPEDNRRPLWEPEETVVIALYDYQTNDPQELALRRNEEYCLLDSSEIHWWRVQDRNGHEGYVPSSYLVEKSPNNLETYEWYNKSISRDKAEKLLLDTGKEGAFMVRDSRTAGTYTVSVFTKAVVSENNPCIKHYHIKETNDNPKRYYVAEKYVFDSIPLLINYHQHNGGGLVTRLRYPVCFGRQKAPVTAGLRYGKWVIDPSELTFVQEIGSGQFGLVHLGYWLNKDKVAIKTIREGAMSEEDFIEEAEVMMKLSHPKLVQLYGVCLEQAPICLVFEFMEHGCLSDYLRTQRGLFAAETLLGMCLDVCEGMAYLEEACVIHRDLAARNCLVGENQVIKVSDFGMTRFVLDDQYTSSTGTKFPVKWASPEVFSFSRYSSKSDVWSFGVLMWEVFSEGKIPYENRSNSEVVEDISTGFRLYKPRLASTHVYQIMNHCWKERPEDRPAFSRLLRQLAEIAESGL

Structure (SMILES)	residual activity [1] [%]	residual activity [2] [%]	residual activity [3] [%]	residual activity [4] [%]	residual activity [5] [%]	residual activity [6] [%]	residual activity [7] [%]	residual activity [8] [%]	residual activity [9] [%]	residual activity [10] [%]	residual activity [11] [%]	residual activity [12] [%]	residual activity [13] [%]	residual activity [14] [%]	residual activity [15] [%]	residual activity [16] [%]	residual activity [17] [%]	residual activity [18] [%]	residual activity [19] [%]	residual activity [20] [%]
O=Nc1c(-c2c(O)[nH]c3ccccc23)[nH]c2ccccc12	1	104	73	40	20	76	57	87	67	17	10	35	19	60	11	41	6	2	1	19
CNc1cc2c(Nc3cccc(Br)c3)ncnc2cn1	64	87	94	96	94	108	101	92	76	91	48	96	103	95	75	96	61	135	71	104
O=C1NC(=O)/C(=C\c2ccc3nccnc3c2)S1	27	92	75	105	89	100	54	102	69	107	94	103	97	76	35	104	91	127	58	97
CC(C)n1cnc2/c(=N/c3cccc(Cl)c3)nc(NCCO)[nH]c21	33	79	85	72	31	114	98	102	85	83	36	68	17	76	34	44	14	96	35	76
CCC(=O)Nc1ccc2ncnc(Nc3cccc(Br)c3)c2c1	68	75	94	97	102	121	125	112	97	110	79	102	100	89	83	96	91	111	79	106
COc1ccc(S(=O)(=O)N(CCO)c2ccccc2CN(C)C/C=C/c2ccc(Cl)cc2)cc1	56	97	92	94	93	117	108	115	110	91	114	100	90	99	106	81	75	117	90	99
O=C(Nc1cccc(Nc2nccc(Nc3cccc(C(F)(F)F)c3)n2)c1)C1CC1	32	105	72	90	96	113	88	74	52	22	12	86	97	81	82	50	44	13	1	96
CC(C)n1cnc2c(NCc3ccccc3)nc(NCCCO)nc21	66	93	81	90	87	116	104	110	94	91	70	99	75	105	106	93	76	106	84	105
O=C1NC(=O)/C(=C/c2ccc3c(c2)OC(F)(F)O3)S1	67	95	89	113	102	112	107	111	92	111	103	104	98	102	80	111	106	139	99	103
CC(=O)O/N=C1\C(=C2\C(=O)Nc3cc(Br)ccc32)Nc2ccccc21	14	91	74	102	100	111	108	101	93	118	91	102	81	95	96	86	48	109	92	82
O=C(Nc1cccc(Nc2cc(Nc3cccc(C(F)(F)F)c3)ncn2)c1)C1CC1	61	89	77	98	89	108	125	99	96	105	94	97	106	95	96	97	80	117	63	105
Ic1cccc(CSc2nnc(-c3ccncc3)o2)c1	6	82	79	79	95	80	72	87	79	93	82	95	92	91	94	55	41	112	101	93
CN(C)c1ccc(/C=C2\C(=O)Nc3ccccc32)cc1	45	93	98	105	103	102	120	112	93	99	65	93	71	118	91	92	46	111	23	98
O=[N+]([O-])c1ccc(-c2nc(-c3ccc(F)cc3)c(-c3ccncc3)[nH]2)cc1	76	61	59	97	105	119	99	129	111	107	109	105	95	107	108	104	97	124	98	108
